High-throughput results: PubChem, several laboratories
The list is not random: actives were taken first. Their share in the collection is about 2%.
H9c2 TAG inh – inhibitors of triacylglycerol accumulation. H9c2 cells, Nile Red lipid (TAG) fluorescence; cells loaded with 200 µM oleic acid. inhibition, % at 12.5 µM. actives 0.66% (n = 230,000). AID 651582;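 active = pattern-corrected inhibition of lipid staining of at least 50% with the nuclear-stain viability signal not falling by more than 50%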;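 also: 0% = DMSO wells and 100% = triacsin C control wells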
CHT PAM – allosterically activates the human high affinity choline transporter | Q9GZV3 | CHT-expressing cells, membrane potential dye, choline EC20; active compounds read high; LV-AA mutant CHT in HEK293 cells | B-score at 10 µM | actives 0.49% (n = 310,000) | AID 488977;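 active = initial fluorescence not abnormally high and integrated response B-score, plate-corrected, over 3 SD above library mean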
Target sequence (Q9GZV3 whole entry, looked up): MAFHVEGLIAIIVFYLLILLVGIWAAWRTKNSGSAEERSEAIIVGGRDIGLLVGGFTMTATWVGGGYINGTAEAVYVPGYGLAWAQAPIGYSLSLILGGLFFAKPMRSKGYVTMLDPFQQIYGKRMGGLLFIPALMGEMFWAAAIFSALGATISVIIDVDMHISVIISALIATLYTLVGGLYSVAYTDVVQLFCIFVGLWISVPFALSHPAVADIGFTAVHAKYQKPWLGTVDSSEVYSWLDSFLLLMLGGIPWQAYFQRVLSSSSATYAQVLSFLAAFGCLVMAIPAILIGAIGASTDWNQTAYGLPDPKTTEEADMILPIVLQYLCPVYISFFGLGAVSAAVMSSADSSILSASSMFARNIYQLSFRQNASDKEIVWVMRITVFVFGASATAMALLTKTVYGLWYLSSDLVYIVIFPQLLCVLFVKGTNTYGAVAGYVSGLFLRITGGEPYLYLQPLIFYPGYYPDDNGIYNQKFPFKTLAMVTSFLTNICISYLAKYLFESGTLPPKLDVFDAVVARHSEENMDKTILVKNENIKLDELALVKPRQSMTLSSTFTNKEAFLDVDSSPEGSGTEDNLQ
CHT inh – human CHT choline transport inhibition. actives 0.86% (n = 310,000). B-score at 10 µM. CHT-expressing cells, membrane potential dye, choline response; active compounds read low. Q9GZV3;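 active = B-score over 3 SD under the library average, and starting fluorescence ratio not unusually high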;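 also: choline stimulus applied at its EC90 after an EC20 pre-addition; B-score computed on integrated fluorescence ratio after choline addition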
Kir21 block – blocks the mouse Kir2.1 inward-rectifier potassium channel; AID 1672; P35561; B-score at 10 µM; HEK293-Kir2.1, FluxOR thallium flux fluorescence; active compounds read low; actives 0.85% (n = 310,000);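 active = fluorescence ratio B-score at or below minus 3 SD of library scores, with starting-brightness B-score within 2 SD, cut at about -4.2 in these data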;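 also: channel flux triggered by added potassium and thallium sulfate stimulus; B-score of peak minus minimum fluorescence over baseline after thallium stimulus; more negative B-score means stronger Kir2.1 block with less thallium influx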
CHT act confirm – human CHT activation, confirmatory screen; actives 91% (n = 2,500); shares compounds with CHT PAM; activation, % at 10 µM; AID 504833; CHT-expressing cells, membrane potential dye fluorescence (FDSS); % of choline EC20–EC90 response window; HEK293 expressing CHT LV-AA mutant; choline added at its EC20;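 active = primary screen active, with duplicate mean activation above negative control mean plus 3 SD, cut at about 11% in these data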
HEK293 MP dye – counter-screen for CHT activators: effect in parental HEK293 cells; shares compounds with CHT PAM; membrane potential dye fluorescence (FDSS); measured after EC20 choline addition; ratio readout change at 10 µM, hits read low; actives 62% (n = 2,500);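 active = duplicate-averaged ratio beyond 3 SD from buffer wells, up or down, though filed actives are nearly all decreases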
Active calls of the source: *.

Screening CCN1CCC2(CC1)C(C#N)=C(N)Oc1c2sc2nc(C)cc(C)c12 returned H9c2 TAG inh -3.3, CHT PAM 6.7*, CHT inh inactive, Kir21 block -1.29, CHT act confirm 38.7* and HEK293 MP dye inactive.
COc1ccccc1S(=O)(=O)Cc1ccc(C(=O)NCc2ccccc2)o1 was read as CHT PAM inactive, CHT inh inactive and Kir21 block -0.01.
For O=C(Cc1ccccc1)NC(CSSCC(NC(=O)Cc1ccccc1)C(=O)O)C(=O)O (configuration not stated) the results were H9c2 TAG inh 0.2.
For COc1cccc(/C=C2\SC(=O)N(CC(=O)NCCCn3ccnc3)C2=O)c1 the results were CHT PAM inactive, CHT inh inactive and Kir21 block -2.01.
CCOC(=O)c1ccc2ncc(C(=O)OCC)c(NCCN(C)C)c2c1 was read as H9c2 TAG inh -4.4, CHT PAM inactive, CHT inh inactive, Kir21 block -1.94, CHT act confirm 35.8* and HEK293 MP dye -36.4*.
Screening CCCCCNCc1ccc(OCc2ccc(Cl)nc2)c(OC)c1 returned H9c2 TAG inh -8.6, CHT PAM inactive, CHT inh inactive and Kir21 block -1.51.
For Cc1nn2cnc3sc4c(c3c2nc1=O)CCCC4 the results were CHT PAM 6.56*, CHT inh inactive, Kir21 block 0.18, CHT act confirm 40.0* and HEK293 MP dye -46.5*.
`O=C(CC1S/C(=N/N=C/c2cccs2)NC1=O)Nc1ccccc1F` (configuration not stated) gave H9c2 TAG inh 1.5, CHT PAM inactive, CHT inh inactive and Kir21 block 1.86.
`CC[C@H]1CN2CCc3cc(OC)c(OC)cc3C2C[C@@H]1C[C@H]1NCCc2cc(OC)c(OC)cc21` (some centres not stated) gave H9c2 TAG inh 106.4, CHT PAM 13.8*, CHT inh inactive, CHT act confirm 41.3* and HEK293 MP dye -43.4*.
`Cc1ccc[n+](Cc2ccc([N+](=O)[O-])cc2)c1` gave H9c2 TAG inh -16.1, CHT PAM inactive, CHT inh inactive and Kir21 block 0.25.
Screening CCOC(=O)c1ccc2ncc(C(=O)OCC)c(NCCN3CCOCC3)c2c1 returned CHT PAM inactive, CHT inh inactive and Kir21 block -1.62.
Screening Cc1nc2ccc(Br)cc2c2c1CC(CO)O2 (configuration not stated) returned CHT PAM 6.85*, CHT inh inactive, Kir21 block -0.29, CHT act confirm 53.1* and HEK293 MP dye -52.6*.
For CCOC(=O)C1=C(C)NC(C)=C(C(=O)OCC)C1C(=O)OCC(=O)NCc1ccco1 the results were H9c2 TAG inh -8.7.
Screening O=C(O)c1ccccc1C(=O)c1ccc(Cl)cc1 returned H9c2 TAG inh 15.2, CHT PAM inactive, CHT inh inactive and Kir21 block -2.22.
Screening CCC(C)c1ccc(NC(=O)N2CCOCC2)cc1 (configuration not stated) returned CHT PAM inactive, CHT inh inactive and Kir21 block 0.07.
COc1ccccc1CNC(=O)C1(C)CCN1C(=O)C1(c2ccccc2)CC1 (configuration not stated) was read as H9c2 TAG inh 4.7.
Screening CCN1C(=O)CS/C1=N\S(=O)(=O)c1ccc(Cl)cc1 returned H9c2 TAG inh 3.5, CHT PAM inactive, CHT inh inactive and Kir21 block 0.03.
`CN=c1scc(-c2ccc(Br)cc2)n1C` gave H9c2 TAG inh -2.3, CHT PAM inactive, CHT inh inactive, Kir21 block -0.79, CHT act confirm 35.2* and HEK293 MP dye -43.8*.
Screening Cc1cc(=O)n2c3ccccc3n(CC(O)CN3CCN(Cc4ccccc4)CC3)c2c1C#N (configuration not stated) returned H9c2 TAG inh 9.6, CHT PAM 7.62*, CHT inh inactive, Kir21 block -1.28, CHT act confirm 51.0* and HEK293 MP dye -55*.
`O=c1[nH]c(=O)n(Cc2ccco2)c2c1C(C(F)(F)F)(C(F)(F)F)N=C(CCc1ccccc1)N2` gave CHT PAM inactive, CHT inh inactive and Kir21 block -1.25.
For CS(=O)(=O)N(CC(=O)NCc1ccco1)c1cccc([N+](=O)[O-])c1 the results were H9c2 TAG inh 8.1, CHT PAM inactive, CHT inh inactive and Kir21 block -1.63.
CCCN1C(=O)c2ccc(C(=O)Nc3cc(C)on3)cc2C1=O was read as H9c2 TAG inh 5.8, CHT PAM inactive, CHT inh inactive, Kir21 block 0.86, CHT act confirm 21.1* and HEK293 MP dye -27.2*.
C=CC[C@H](CC(=O)N(CCO)Cc1ccccc1)C(=O)N[C@@H](COC(=O)[C@@H](CC=C)Cc1ccc(F)cc1)Cc1c[nH]c2ccccc12 was read as H9c2 TAG inh 34.4.
For CC(C)NS(=O)(=O)c1ccc(Oc2ncc(C(F)(F)F)cc2Cl)cc1 the results were H9c2 TAG inh -35.7, CHT PAM inactive, CHT inh inactive and Kir21 block 2.31.
O=C1NC(N2CCOCC2)=N/C1=C/c1ccc2c(c1)OCO2 was read as H9c2 TAG inh -3.3, CHT PAM inactive, CHT inh inactive and Kir21 block -2.53.
O=C1N(Cc2cccc(Cl)c2)C[C@@H]2C[C@@H](c3ccsc3)N3CCC[C@@]123 was read as CHT PAM inactive, CHT inh inactive, Kir21 block -0.43, CHT act confirm 27.6* and HEK293 MP dye inactive.
COc1ccc(/C=N/Nc2ccccn2)cc1OC was read as H9c2 TAG inh -3.4, CHT PAM inactive, CHT inh inactive, Kir21 block -0.31, CHT act confirm 41.5* and HEK293 MP dye -42.6*.
CC[n+]1c(C)sc2c(C)cc(C)cc21 was read as H9c2 TAG inh -5.0, CHT PAM 7.83*, CHT inh inactive, Kir21 block -0.19, CHT act confirm 62.2* and HEK293 MP dye -59.7*.
Screening CCCCn1c2c(c(=N)c3ccccc31)CCC2 returned H9c2 TAG inh -18.5, CHT PAM inactive, CHT inh inactive and Kir21 block 0.28.
Screening COc1cccc(N2CCN(C(=O)c3ccc(CS(=O)c4ccccc4Cl)o3)CC2)c1 (configuration not stated) returned CHT PAM inactive, CHT inh inactive, Kir21 block 0.94, CHT act confirm 50.2* and HEK293 MP dye inactive.
